The panel holds about 83,000 compounds, 20% with a hit somewhere; the sample as a whole holds those more often.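 Percent growth is the endpoint: 0 to 100 indicates growth inhibition (40 means 60% inhibition), 0 means no net growth, and negative values indicate cell death.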 Values without a mark were called inactive. Activity calls are given as the source filed them. The calls were made as follows: active = growth percent below 10; inactive = the rest.
Columns and labels:
Assay in all cases: NCI-60 one-dose screen, 48 h (100 = growth as untreated, 0 = no growth, -100 = all killed)
Conditions in all cases: 10 µM unless noted
[1] = system: HCT-15 colon
[2] = system: HT29 colon
[3] = system: SNB-75 CNS
[4] = system: SNB-19 CNS
[5] = system: U251 CNS
[6] = system: PC-3 prostate
[7] = system: SK-MEL-5 melanoma
[8] = system: UACC-62 melanoma
[9] = system: LOX IMVI melanoma
[10] = system: SK-MEL-28 melanoma
[11] = system: SK-MEL-2 melanoma
[12] = system: EKVX NSCLC
[13] = system: SN12C renal
[14] = system: UO-31 renal
[15] = system: TK-10 renal
[16] = system: ACHN renal
[17] = system: CAKI-1 renal
[18] = system: A498 renal
[19] = system: CCRF-CEM leukemia
[20] = system: MOLT-4 leukemia

In the case of `CCOC(=O)c1c[nH]c2cc(OCC3CC3)c(OCC3CC3)cc2c1=O`, the growth [1] was 104%, the growth [2] was 111% and the growth [3] was 114%. The growth [4] was 117%, the growth [5] was 119% and the growth [6] was 95.1%. It also gave a growth [7] of 112%, a growth [8] of 104% and a growth [9] of 113%. For the same molecule, the growth [10] was 110%, the growth [11] was 119% and the growth [12] was 116%. It also gave a growth [13] of 108%, a growth [14] of 86.5% and a growth [15] of 126%. The growth [16] was 105%, the growth [17] was 104% and the growth [18] was 94.1%. It also gave a growth [19] of 91.3% and a growth [20] of 109%.

In the case of `O=C(NCCO)c1cccnc1`, the growth [1] was 113%, the growth [2] was 91.5% and the growth [3] was 92.9%. The growth [4] was 101%, the growth [5] was 92.7% and the growth [6] was 83.4%. The growth [7] was 96%, the growth [8] was 105% and the growth [9] was 95%. The growth [10] was 106%, the growth [11] was 81.8% and the growth [12] was 109%. For the same molecule, the growth [13] was 100%, the growth [14] was 85.2% and the growth [15] was 81%. The growth [16] was 110%, the growth [17] was 98.3% and the growth [18] was 96.9%. It also gave a growth [19] of 81.4% and a growth [20] of 107%.

`CCOc1ccc2sc(NS(=O)(=O)c3ccc(N)cc3)nc2c1` gave a growth [1] of 107%, a growth [2] of 109% and a growth [3] of 98.2%. For the same molecule, the growth [4] was 103%, the growth [5] was 99.5% and the growth [6] was 119%. For the same molecule, the growth [7] was 106%, the growth [8] was 93% and the growth [9] was 105%. For the same molecule, the growth [10] was 117%, the growth [11] was 109% and the growth [12] was 103%. It also gave a growth [13] of 98.2%, a growth [14] of 91.2% and a growth [15] of 124%. It also gave a growth [16] of 108%, a growth [17] of 89.4% and a growth [18] of 115%. For the same molecule, the growth [19] was 99.1% and the growth [20] was 104%.

Molecule `CC(C)[N+](C)(C)CC(O)COc1cccc2ccccc12` (stereo not given) has a growth [1] of 97.1%, a growth [2] of 111% and a growth [3] of 109%. For the same molecule, the growth [4] was 103%, the growth [5] was 101% and the growth [6] was 92.2%. The growth [7] was 107%, the growth [8] was 101% and the growth [9] was 93.2%. The growth [10] was 113%, the growth [11] was 104% and the growth [12] was 101%. For the same molecule, the growth [13] was 103%, the growth [14] was 76.4% and the growth [15] was 111%. It also gave a growth [16] of 101%, a growth [17] of 102% and a growth [18] of 92.9%. It also gave a growth [19] of 88.1% and a growth [20] of 109%.

In the case of `CCN(CC)CCS(=O)(=O)CCNc1ccnc2cc(Cl)ccc12`, the growth [1] was 10.1%, the growth [2] was -21.1% (active) and the growth [3] was 9.48% (active). The growth [4] was 70%, the growth [5] was -4.39% (active) and the growth [6] was 33%. For the same molecule, the growth [7] was 29.5%, the growth [8] was 29.7% and the growth [9] was 11.3%. It also gave a growth [10] of 49.5%, a growth [11] of 15.2% and a growth [12] of 26.7%. For the same molecule, the growth [13] was 18.5%, the growth [14] was -25.6% (active) and the growth [15] was 13.5%. For the same molecule, the growth [16] was 7.29% (active), the growth [17] was 8.63% (active) and the growth [18] was -29.1% (active). The growth [19] was 3.54% (active) and the growth [20] was -30.1% (active).

Work on `COc1ccc2nc3cc(Cl)ccc3c(Nc3ccc(O)cc3)c2c1` yielded a growth [1] of 52.9%, a growth [2] of 57.9% and a growth [3] of 89.6%. The growth [4] was 81.9%, the growth [5] was 70.5% and the growth [6] was 89.2%. For the same molecule, the growth [7] was 88.6%, the growth [8] was 80.4% and the growth [9] was 43.5%. For the same molecule, the growth [10] was 107%, the growth [11] was 110% and the growth [12] was 94.5%. The growth [13] was 67.2%, the growth [14] was 62.1% and the growth [15] was 88%. It also gave a growth [16] of 66.6%, a growth [17] of 71.5% and a growth [18] of 57.2%. For the same molecule, the growth [19] was 23.9% and the growth [20] was 9.49% (active).

`O=C(N=c1n(-c2ccccc2)nc2n1CCN2C1=NCCN1)c1ccc(Cl)cc1` showed a growth [1] of 82.5%, a growth [2] of 67.5% and a growth [3] of 66.3%. For the same molecule, the growth [4] was 91.9%, the growth [5] was 80.8% and the growth [6] was 72.7%. The growth [7] was 65.6%, the growth [8] was 64.1% and the growth [9] was 61.2%. For the same molecule, the growth [10] was 81.3%, the growth [11] was 106% and the growth [12] was 93.9%. It also gave a growth [13] of 80.1%, a growth [14] of 57.9% and a growth [15] of 89.5%. For the same molecule, the growth [16] was 96.7%, the growth [17] was 79.2% and the growth [18] was 68.3%. For the same molecule, the growth [19] was 77.8% and the growth [20] was 77.7%.

`C#CC(OC(=O)N(C)C)(c1ccccc1)c1ccc(F)cc1` (stereo not given) showed a growth [1] of 94.8%, a growth [2] of 116% and a growth [3] of 93%. For the same molecule, the growth [4] was 120%, the growth [5] was 94.8% and the growth [6] was 102%. The growth [7] was 112%, the growth [8] was 86.2% and the growth [9] was 78.3%. It also gave a growth [10] of 96.5%, a growth [11] of 102% and a growth [12] of 116%. The growth [13] was 96.7%, the growth [14] was 89.3% and the growth [15] was 125%. For the same molecule, the growth [16] was 101%, the growth [17] was 91.8% and the growth [18] was 105%. For the same molecule, the growth [19] was 116% and the growth [20] was 98%.

`O=C1Nc2ccccc2/C1=C/C(=O)c1ccc(N2CCCCC2)cc1` showed a growth [1] of 79.8%, a growth [2] of 32.8% and a growth [3] of 91.4%. For the same molecule, the growth [4] was 86.5%, the growth [5] was 52.7% and the growth [6] was 52.7%. For the same molecule, the growth [7] was 93.2%, the growth [8] was 68.6% and the growth [9] was 43.3%. The growth [10] was 105%, the growth [11] was 113% and the growth [12] was 106%. For the same molecule, the growth [13] was 73.5%, the growth [14] was 47.4% and the growth [15] was 85.8%. For the same molecule, the growth [16] was 27.6%, the growth [17] was 63.8% and the growth [18] was 95.8%. For the same molecule, the growth [19] was 5.19% (active) and the growth [20] was -6.75% (active).

For `O=c1[nH]c2cc(Cl)c(Cl)cc2n2cc3ncccc3c12`, the growth [1] was 85.9%, the growth [2] was 67.9% and the growth [3] was 67.2%. The growth [4] was 86.8%, the growth [5] was 72.6% and the growth [6] was 72.8%. The growth [7] was 84.8%, the growth [8] was 57.8% and the growth [9] was 81.6%. The growth [10] was 120%, the growth [11] was 112% and the growth [12] was 82.3%. It also gave a growth [13] of 83%, a growth [14] of 56.9% and a growth [15] of 94.1%. The growth [16] was 89.7%, the growth [17] was 59.9% and the growth [18] was 73.6%. For the same molecule, the growth [19] was 52.1% and the growth [20] was 58.8%.

Work on `CCc1cccc(Cl)c1` yielded a growth [1] of 105%, a growth [2] of 92.8% and a growth [3] of 91%. For the same molecule, the growth [4] was 104%, the growth [5] was 105% and the growth [6] was 88.2%. For the same molecule, the growth [7] was 103%, the growth [8] was 101% and the growth [9] was 103%. For the same molecule, the growth [10] was 106%, the growth [11] was 118% and the growth [12] was 105%. It also gave a growth [13] of 90.6%, a growth [14] of 85.3% and a growth [15] of 107%. It also gave a growth [16] of 98.9%, a growth [17] of 108% and a growth [18] of 120%. It also gave a growth [19] of 88.2% and a growth [20] of 98.1%.

For `CCn1cc(-c2cc(-c3ccc(Cl)cc3)nc(N)n2)c(-c2ccc(Br)cc2)n1`, the growth [1] was 64.9%, the growth [2] was 55.8% and the growth [3] was 82.4%. It also gave a growth [4] of 88.7%, a growth [5] of 87% and a growth [6] of 47%. For the same molecule, the growth [7] was 90.8%, the growth [8] was 60.7% and the growth [9] was 88.5%. The growth [10] was 61.3%, the growth [11] was 62.7% and the growth [12] was 78.1%. For the same molecule, the growth [13] was 84.5%, the growth [14] was 67.7% and the growth [15] was 80.2%. For the same molecule, the growth [16] was 46.9%, the growth [17] was 51.8% and the growth [18] was 92%. For the same molecule, the growth [19] was 82.9% and the growth [20] was 83.4%.

In the case of `O=S(=O)(c1ccc(N/N=C\c2ccccc2Cl)cc1)c1ccc(N/N=C/c2ccccc2Cl)cc1`, the growth [1] was 73.7%, the growth [2] was 79.2% and the growth [3] was 61.5%. It also gave a growth [4] of 90.4%, a growth [5] of 90.1% and a growth [6] of 54.7%. It also gave a growth [7] of 97.1%, a growth [8] of 73.2% and a growth [9] of 95.1%. For the same molecule, the growth [10] was 94.2%, the growth [11] was 89.1% and the growth [12] was 84.5%. It also gave a growth [13] of 87.2%, a growth [14] of 63.7% and a growth [15] of 110%. For the same molecule, the growth [16] was 82.7%, the growth [17] was 62.2% and the growth [18] was 94.2%. The growth [19] was 75.9% and the growth [20] was 65.1%.

`N#CC1C(=O)NC(c2ccccc2[N+](=O)[O-])c2sc3c(F)cccc3c21` (stereo not given) was tested, and the growth [1] was 87.8%, the growth [2] was 85.3% and the growth [3] was 82.6%. For the same molecule, the growth [4] was 70.8%, the growth [5] was 42.6% and the growth [6] was 80%. For the same molecule, the growth [7] was 75.2%, the growth [8] was 9.47% (active) and the growth [9] was 91.4%. For the same molecule, the growth [10] was 111%, the growth [11] was 82.6% and the growth [12] was 64.8%. For the same molecule, the growth [13] was 78.1%, the growth [14] was 53.8% and the growth [15] was 41.1%. The growth [16] was 65.8%, the growth [17] was 5.27% (active) and the growth [18] was -60.7% (active). The growth [19] was 86.9% and the growth [20] was 86.6%.

Molecule `Cc1cnc([C@]23CC[C@@H](C)[C@H](C)[C@H]2C2=CC[C@@H]4[C@@]5(C)Cc6c([nH]c7ccccc67)C(C)(C)[C@@H]5CC[C@@]4(C)[C@]2(C)CC3)o1` has a growth [1] of 66.8% [100 µM], a growth [2] of 25.7% [100 µM] and a growth [3] of 62.4% [100 µM]. For the same molecule, the growth [4] was 35.6% [100 µM], the growth [5] was 41.7% [100 µM] and the growth [6] was 55.4% [100 µM]. The growth [7] was 29% [100 µM], the growth [8] was 24.4% [100 µM] and the growth [9] was 17.3% [100 µM]. The growth [10] was 20.3% [100 µM], the growth [11] was 77.4% [100 µM] and the growth [12] was 74% [100 µM]. The growth [13] was 36.7% [100 µM], the growth [14] was 39% [100 µM] and the growth [15] was 64.2% [100 µM]. For the same molecule, the growth [16] was 42.7% [100 µM], the growth [17] was 49.7% [100 µM] and the growth [18] was 91.9% [100 µM]. For the same molecule, the growth [19] was 64% [100 µM] and the growth [20] was 50.5% [100 µM].

— PubChem BioAssay (NCI)
